Screening data as filed in PubChem.
HT1080-NT tox: qHTS for induction of synthetic lethality in tumor cells producing 2HG: qHTS for the HT-1080-NT fibrosarcoma cell line | 360,000 compounds, 1.6% hits | Potency, µM (series often up to 46.1 µM), usual class: cytotoxic | HT-1080-NT fibrosarcoma viability, CellTiter-Glo ATP luminescence, 48 h;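 note: NT is the 2HG producing partner of a matched IDH1 knockdown line; nearly all actives have a fitted effect of over 55% in size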
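750 cells/well, RPMI + 5% FBS; 2 h settle, compound pin-transfer, 48 h at 37 degrees C. CellTiter-Glo 10 min RT, luminescence. Normalized to DMSO and media-only wells.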
DT40 TDP1 no CPT: qHTS for Inhibitors of human tyrosyl-DNA phosphodiesterase 1 (TDP1): qHTS in cells in absence of CPT; DT40 Tdp1-/- hTDP1 cells, no CPT, ATP luminescence, 48 h; Potency, µM (titrated, usually from 46.2 µM), actives largely listed as inhibitors; 420,000 compounds, 15% hits; note: nearly all actives have a fitted effect of over 55% in size
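Growth of hTDP1-complemented DT40 Tdp1-knockout cells is measured by ATP luminescence after at least 48 hr compound exposure at 37 °C, with DMSO substituting for the 20 nM CPT used in the parallel screen.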
TDP1 cell CPT: qHTS for Inhibitors of human tyrosyl-DNA phosphodiesterase 1 (TDP1): qHTS in cells in presence of CPT; chicken DT40 Tdp1-/-;hTDP1 cells + 20 nM CPT, ATP luminescence, 48 h; Potency, µM (series often up to 46.2 µM), most hits filed as inhibitors; 420,000 compounds, 12% hits; AID 686979, 2013; note: nearly all actives have a fitted effect of over 55% in size
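Chicken DT40 Tdp1-/- cells stably complemented with human TDP1 were seeded at 400 cells/well in medium containing 20 nM camptothecin, exposed to pin-transferred compounds, and grown at 37 °C for at least 48 hr. Viability was read as ATP luminescence.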
IL1B secr inh: qHTS for Inhibitors of Inflammasome Signaling: IL-1-beta AlphaLISA Primary Screen; 360,000 compounds, 4.7% hits; activity change, % at 57.5 µM; THP-1 LPS/ATP IL-1B secretion, AlphaLISA, 16 h; stronger effect = lower value; in the data active = activity change below about -50%; inconclusive = mostly about -30% to -49%
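Secreted IL-1B measured by AlphaLISA bead assay after 16 h compound exposure of THP-1 cells; compounds (final up to 57.5 uM) added 1 h before LPS (250 ng/mL) and ATP (1.25 mM) stimulation; lower signal means less secretion.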
HT1080 IDH1KD tx: qHTS for induction of synthetic lethality in tumor cells producing 2HG: qHTS for the HT-1080-IDH1KD cell line; HT-1080 IDH1 knockdown viability, ATP luminescence, 48 h; 360,000 compounds, 2% hits; Potency, µM (doses to about 46.1 µM), usual class: cytotoxic
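Luminescent ATP read-out (CellTiter-Glo, 10 min at room temperature) after 48 h compound exposure at 37 °C gave viability of IDH1-knockdown HT-1080 cells. Activity was normalised to DMSO and cell-free wells, then fitted as concentration-response curves.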
A number is an active result; . = inactive; ? = inconclusive; / = no result shown; ! = not confirmed by another sample; [ ] = remark or other dose. This is a sample that favours compounds with a hit; in the whole collection about 19% have one here. Unless noted, calls come from the whole dose curve; as a rule, active = well fitted curve in the direction sought with a large enough effect; inconclusive = small, poorly fitted or top-dose-only effect, or another doubt; inactive = no such curve, though single readings can be large; an effect the other way counts as inactive or inconclusive.

SMILES	HT1080-NT tox	DT40 TDP1 no CPT	TDP1 cell CPT	IL1B secr inh	HT1080 IDH1KD tx
CN(C)CCc1ccc(O)cc1	/	.[9.04 µM]	.[9.04 µM]	/	/
COC(=O)C1=C(c2ccc(C(C)=O)cc2)C[C@@H]2CC[C@H]1N2C(=O)N1CCC(O)(c2ccc(Cl)cc2)CC1	.	9.2µM	16µM	.	.
CNc1ccccc1C(=O)O	/	.	.	/	/
O=C(NN=Cc1ccc(N(CCCl)CCCl)cc1)C(=O)c1c[nH]c2ccccc12	.	15µM	21µM	.	?
COc1ccc(NC(=O)CCn2cnc3onc(-c4ccc(F)cc4)c3c2=O)cc1OC	/	2.91µM	2.91µM	/	/
CCOc1ccc(/C=C/C(=O)C(C(N)=O)=C2SCCS2)cc1	.	?	?	.	.
CCOC(=O)[C@]12Cc3c(cc(OC)c(OC)c3OC)[C@H]1N(C)C(=O)c1cc(OC)ccc12	15µM	9.2µM	10µM	-74	?
Cc1cc(-c2ccccc2)cc(-c2ccccc2)[n+]1CCc1ccccc1	.	0.21µM	0.18µM	?	.
COc1ccc(Br)cc1CNCCc1ccc2c(c1)OCO2	?	?	.	?	.
CC1(C)N([O-])[N+](=O)C1(C)Br (centres undefined)	/	.	?	/	/
CCCCn1c(N)c(C(=O)NCc2cccs2)c2nc3ccccc3nc21	?	?	.	-58.0	?
C[C@H]1CN([C@@H](C)CO)C(=O)c2cc(NC(=O)C3CCCCC3)ccc2O[C@H]1CN(C)Cc1ccc(-c2ccccc2)cc1	.	?	?	.	.
CCCCOCCCn1c(N)c(C(=O)OCCOC)c2nc3ccccc3nc21	.	?	?	?	.
COc1ccc(C(=O)OCC2CN2c2cccc([N+](=O)[O-])c2)cc1 (centres undefined)	.	.	?	.	.
Cc1cc(C)c(S(=O)(=O)N2Cc3ccccc3-n3nncc3C2)c(C)c1	.	2.1µM	5.2µM	.	.
c1ccc(CCN2CCCC2)cc1	/	.	.	/	/
COC(=O)C1=C(c2cccc(OCc3ccccc3)c2)C[C@@H]2CC[C@H]1N2C(=O)NCCCOC(C)C	.	18µM	21µM	?	.
CCOc1ccc2nc(N=Nc3c(O)[nH]c(=S)[nH]c3=O)sc2c1	.	?	.	.	.
CC(=O)C(Sc1ncnc2c1nnn2-c1ccc(F)cc1)C(=O)N(C)C (centres undefined)	.	21µM	21µM	.	.
O=C(C1CC(=O)N(c2ccc(F)c(Cl)c2)C1)N1CCC2(CC1)OCCO2 (centres undefined)	.	.	?	.	.
O=c1c2ccccc2nc(/C=C/c2ccc3c(c2)OCO3)n1-c1cccc(O)c1	.	?	.	.	.
COC(=O)C1=C(c2ccccc2OCc2ccccc2)C[C@@H]2CC[C@H]1N2C(=O)NCc1ccc(N(C)C)cc1	.	?	?	?	.
N[C@@H](Cc1c[nH]c2ccccc12)c1nnc(SCc2ccc(Cl)cc2)o1	.	?	.	.	.
CC(C)(C)OC(=O)NCc1ccc(CNC(=O)c2nc[nH]c2C(=O)NCc2ccc(CNC(=O)OC(C)(C)C)cc2)cc1	.	21µM	15µM	.	.
Cc1ccccc1-c1nc(CS(=O)CC(=O)N2CCN(c3cc(Cl)ccc3C)CC2)c(C)o1 (centres undefined)	/	13µM	16µM	/	/
SMILES	HT1080-NT tox	DT40 TDP1 no CPT	TDP1 cell CPT	IL1B secr inh	HT1080 IDH1KD tx
COc1ccc(CN2Cc3cc(-c4ccccc4)ccc3-n3nncc3C2)cc1	.	?	?	.	.
Cc1cc(OCC(=O)NCc2cccnc2)c2c3c(c(=O)oc2c1)CCCC3	.	?	?	?	.
COC(=O)C1=C(c2cccc(OCc3ccccc3)c2)C[C@@H]2CC[C@H]1N2C(=O)NCc1cccc(OC)c1	.	15µM	23µM	?	.
O=c1nc(/C=C/c2ccc(Cl)cc2Cl)cc(C(F)(F)F)[nH]1	.	?	.	-87	.
N#Cc1cc2c(nc1SCC(=O)Nc1ccc(Cl)cc1)C1CCN2CC1	?	?	?	.	?
c1ccc(-c2ccc(C(c3ccccc3)n3ccnc3)cc2)cc1 (centres undefined)	?	23µM	10µM	.	?
CCOC(=O)C1C(=O)NC2(C)CC1c1cc(OC)ccc1O2 (centres undefined)	.	.	.	.	.
COc1ccc(CN2Cc3cc(N4CCOCC4)ccc3-n3nncc3C2)cc1	.	?	21µM	.	.
CCN(CC)C(=O)/C(Cl)=C(\C)OP(=O)(OC)OC	/	.	.	/	/
CC1C(=O)OC2C(O)C34C5OC(=O)[C@@]3(OC3OC(=O)[C@H](O)[C@]34C(C(C)(C)C)C5O)[C@]12O (some centres undefined)	/	.	.	/	/
CCOC(=O)c1ccc(N2C(=O)c3n[nH]c(-c4cccs4)c3C2c2ccc(C(C)(C)C)cc2)cc1 (centres undefined)	/	6.5µM	16µM	/	/
CN(Cc1ccccc1)C(=O)c1cccc(NC(=O)Cc2ccc([N+](=O)[O-])cc2)c1	.	14.6µM	23.1µM	?	.
COC(/C(C)=C/C=C/C(C)=C/c1coc(C)n1)C(C)C1CC(O)C2(C)OC2C=CC(C)C2CC(CC(=O)O2)CC2OC2C(=O)O1 (centres undefined)	0.013µM	0.0184µM	0.116µM	.	?
C[CH2][Hg][S]c1ccccc1C(=O)O	2.3µM	0.58µM	0.41µM	-112	3.3µM
COc1cc(CN2CCN(C(=O)Cc3ccccc3)CC2)cc(OC)c1OC	.	.	.	.	.
O=C(c1ccc(Cl)cc1)C1CCCN(Cc2ccc3nonc3c2)C1 (centres undefined)	.	?	16µM	.	.
CC(C)(C)C(=O)N1Cc2cc(N3CCOCC3)ccc2-n2nncc2C1	.	.	?	.	.
O=c1c2ccccc2nc(/C=C/c2ccc(O)cc2)n1-c1ccc(O)cc1	.	?	?	.	.
O=c1c2ccccc2nc(Cc2cccc([N+](=O)[O-])c2)n1-c1ccc(O)cc1	.	?	?	.	.
CC1CC[C@@]2(NC1)O[C@@H]1C[C@H]3C4CC=C5C[C@@H](O)CC[C@]5(C)C4CC[C@]3(C)[C@H]1[C@@H]2C (some centres undefined)	/	.	.	/	/
CC(=O)NCC(=O)Nc1ccc(Br)cc1C(=O)c1ccccc1	.	.	.	/	.
OC(CN1CC=C(c2ccccc2)CC1)c1ccccc1 (centres undefined)	.	?	.	.	.
CCOC(=O)[C@]12Cc3ccccc3[C@H]1N(C)C(=O)c1cc(OC)ccc12	?	15µM	23µM	-116	?
OC(COCc1ccc(Cl)cc1)CN1CC=C(c2ccccc2)CC1 (centres undefined)	.	10.3µM	16.4µM	-70.1!	?
C[C@@H]([C@H](O)c1ccccc1)N(C)C	/	.	.	/	/
